A short description of this experiment: NFkB reporter suppression in cystic fibrosis bronchial cells – cell-based, uHTS hits, panel, cytotoxicity readout, dose response (AID 624344). The note with it: CF bronchial epithelial cells, PAF-induced NFkB reporter inhibition, with PAF, run 1; at 79 µM (top of the series) unless noted.
For the compound `CCC(=O)Nc1nc(C)c(-c2csc(Nc3cccc(O)c3)n2)s1`, the inhibition (in general, the change of the read-out against control, counted positive when it falls) amounted to 95.9%.
For `COC(=O)N1C(=O)[C@@](c2ccc(OC)cc2)(C(C)C)N1C(=O)OC` the value was 101%.
For the compound `O=[N+]([O-])c1cccc(/C=N/Nc2cc(N3CCOCC3)ncn2)c1`, the inhibition is 116%.
For `CC[C@H](CO)Nc1nc(Nc2cccc(Cl)c2)c2ncn(C(C)C)c2n1` the value was 106%; for `Cc1nn(-c2ccccn2)c2c1-c1nc(N)ncc1CC2`, 98.6%.
With `CCOCC(=O)NC1CCc2cc(OC(=O)COCC)c(OC)c(OC)c2-c2ccc(SC)c(=O)cc21` (stereo not given), the inhibition stood at 45.7%.
For `COc1ccc(-c2cnc(N)nc2-c2ccc(OC)cc2O)cc1` the value was 112%.
For `COc1cccc(-c2ccc3ncnc(NCc4cccs4)c3c2)c1` the value was 117%; for `ON=C1c2ccccc2-c2cc(Br)ccc21`, 117%.
The same measure for `Cc1nnc(SCC(=O)N2CCC(c3noc4ccc(F)cc34)CC2)s1`: 101%; for `COc1ccc2c(c1)c(C(C)=O)c(C)n2-c1ccc(C(C)=O)cc1`: 89.8%.
Turning to `CC[C@@H](C(=O)[C@@H](C)[C@@H](O)[C@H](C)[C@@H]1O[C@@H]([C@@H](CC)C(=O)O)CC[C@@H]1C)[C@H]1O[C@]2(C=C[C@@H](O)[C@]3(CC[C@@](C)([C@H]4CC[C@](O)(CC)[C@H](C)O4)O3)O2)[C@H](C)C[C@@H]1C`, the inhibition stood at 117%.
Consider `NS(=O)(=O)c1ccc(CCNC(=O)c2ccc(C#CC3(O)CCCCC3)cc2)cc1`, for which the inhibition stood at 105%.
The same measure for `COc1ccc(-c2cc(=O)oc3cc(O)ccc23)cc1`: 105%; for `CCC(CO)Oc1cc(NCc2ccc(Cl)cc2Cl)c2ncn(C(C)C)c2c1` (stereo not given): 105%.

The values are drawn from PubChem BioAssay.
